According to PubChem BioAssay:
Active and inactive are the calls of the source.

Tests used:
[1] = binders of probe aFSTL3 on microarray, primary screen, stem cell growth factor project, biochemical, small-molecule microarray, fluorescence 635/667 (AID 1064); settings: higher = more signal;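 further: measures binding of the biotinylated anti-FSTL3 antibody to printed compounds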
[2] = binders from COS7 lysate, DM2A8 probe, primary screen, torsin A project, cell lysate, small-molecule microarray, fluorescence 635/667 (AID 1065); settings: higher = more signal, COS7 lysate expressing mutant human TOR1A
[3] = binders of probe aFGF2 on microarray, primary screen, stem cell growth factor project, biochemical, small-molecule microarray, fluorescence 635/667 (AID 1067); settings: higher = more signal;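 further: measures binding of biotinylated aFGF2 protein to printed compounds on slides; z-score merges feature fluorescence and signal-to-noise across triplicate slides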
[4] = binders of probe aFGF10 on microarray, primary screen, stem cell growth factor project, biochemical, small-molecule microarray, fluorescence 635/667 (AID 1071); settings: higher = more signal;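 further: score merges 667 nm spot intensity and signal to noise from triplicate slides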
[5] = molecular target: Neurogenic locus notch homolog protein 2 (Homo sapiens) (UniProt Q04721); test: Notch2 binders on small-molecule microarrays, primary screen, biochemical, small-molecule microarray, 635 nm fluorescence, stem cell growth factors (AID 1073); settings: Notch2 binding, higher = more signal
[6] = molecular target: Pro-neuregulin-1, membrane-bound isoform (Homo sapiens) (UniProt Q02297); test: NRG1 binders on small-molecule microarrays, primary screen, psychiatric disease protein project, biochemical, small-molecule microarray, fluorescence 635/667 (AID 1075); settings: NRG1 binding, 635 nm fluorescence, higher = more signal;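 further: score combines 667 nm spot fluorescence with signal to noise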
[7] = tested on: Neuregulin-1 EGF-like domain; test: binders of neuregulin-1 EGF-like domain, primary screen, biochemical, small-molecule microarray, 635 nm fluorescence (AID 1081); settings: small-molecule microarray binding, higher = more signal;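 further: binding of the protein to compounds printed on small-molecule microarray slides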
[8] = FRG1 promoter luciferase signal modulators, primary screen, FRG1 inhibition for FSHD, cell-based, C2C12 myotubes, firefly/Renilla luciferase, luminescence (AID 1084); settings: higher = more signal, called active from +8 up or from −8 down
[9] = binders of probe aFST on microarray, primary screen, stem cell growth factor project, biochemical, small-molecule microarray, fluorescence 635/667 (AID 1086); settings: higher = more signal;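 further: score merges 667 nm fluorescence with signal-to-noise of each printed compound spot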
[10] = binders of probe aHhip on microarray, primary screen, stem cell growth factor project, biochemical, small-molecule microarray, fluorescence 635/667 (AID 1087); settings: higher = more signal;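 further: score merges spot fluorescence at 667nm with spot signal to noise ratio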
[11] = tested on: PRMT1 (protein arginine N-methyltransferase 1); test: PRMT1 binders on small-molecule microarrays, primary screen, biochemical, small-molecule microarray, 635 nm fluorescence (AID 1088); settings: small-molecule microarray binding, higher = more signal;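 further: binding of Prmt1 protein to compounds spotted on small-molecule microarray slides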
[12] = yeast growth modulation, basal conditions, primary screen, YJM789 clinical isolate, OD600, 24 h (AID 1089);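 further: growth of clinical yeast isolate S. cerevisiae YJM 789 seeded 1000 cells per well; test concentration not given here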; settings: S. cerevisiae YJM789 growth, higher = more signal, called active from +8 up or from −8 down
[13] = fission yeast growth modulation, primary screen, strain 972, OD600, 24 h, no modulator (AID 1090);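 further: basal condition with compound alone and no growth modifier present; test concentration not given here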; settings: S. pombe 972 growth, higher = more signal, called active from +8 up or from −8 down
[14] = S. cerevisiae growth modulation with rapamycin, primary screen, strain BY4716, OD600, 96 h (AID 1091); settings: higher = more signal, called active from +8 up or from −8 down; further: test concentration not given here
[15] = molecular target: Torsin-1A-interacting protein 2 (Homo sapiens) (UniProt Q8NFQ8); test: LULL1 binders on small-molecule microarray, primary screen, cell lysate, human LULL1 lysate, 635/667 nm fluorescence (AID 1092); settings: hLULL1 lysate binding, 635 nm fluorescence, higher = more signal;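 further: probe is lysate of COS7 cells overexpressing human LULL1; score merges per-feature 667 nm fluorescence with signal-to-noise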
[16] = E. coli growth modulation, two-sided OD650, primary screen, E. coli filamentation project, strain DRC41, 24 h (AID 1093); settings: OD650, 24 h, higher = more signal, called active from +8 up or from −8 down;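 further: MC1000 strain lacking acrAB efflux and sulA so SOS filamentation is blocked; test concentration not given here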
[17] = small-molecule microarray binders of probe aLefty2, primary screen, biochemical, biotinylated probe, 635/667 nm fluorescence (AID 1094); settings: higher = more signal;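 further: score merges spot fluorescence near 667 nm with spot signal-to-noise ratio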
[18] = tested on: Noggin (protein binding on small-molecule microarray); test: Noggin binders on small-molecule microarray, primary screen, biochemical, 635/667 nm fluorescence (AID 1095); settings: 635 nm fluorescence, higher = more signal;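 further: score merges 667 nm feature fluorescence with signal to noise over triplicate slides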
[19] = molecular target: Neurogenic locus notch homolog protein 3 (Homo sapiens) (UniProt Q9UM47); test: NOTCH3 binders on small-molecule microarray, primary screen, biochemical, 635/667 nm fluorescence (AID 1096); settings: NOTCH3 binding, 635 nm fluorescence, higher = more signal
[20] = small-molecule microarray binders of probe aEGFR, primary screen, biochemical, biotinylated probe, 635/667 nm fluorescence (AID 1097); settings: higher = more signal;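 further: probe is a biotinylated anti-EGFR antibody binding compounds printed on slides; score combines fluorescence near 667 nm and signal to noise of each spot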

Neurogenic locus notch homolog protein 2 (Homo sapiens), sequence (Q04721 whole entry, looked up, canonical isoform): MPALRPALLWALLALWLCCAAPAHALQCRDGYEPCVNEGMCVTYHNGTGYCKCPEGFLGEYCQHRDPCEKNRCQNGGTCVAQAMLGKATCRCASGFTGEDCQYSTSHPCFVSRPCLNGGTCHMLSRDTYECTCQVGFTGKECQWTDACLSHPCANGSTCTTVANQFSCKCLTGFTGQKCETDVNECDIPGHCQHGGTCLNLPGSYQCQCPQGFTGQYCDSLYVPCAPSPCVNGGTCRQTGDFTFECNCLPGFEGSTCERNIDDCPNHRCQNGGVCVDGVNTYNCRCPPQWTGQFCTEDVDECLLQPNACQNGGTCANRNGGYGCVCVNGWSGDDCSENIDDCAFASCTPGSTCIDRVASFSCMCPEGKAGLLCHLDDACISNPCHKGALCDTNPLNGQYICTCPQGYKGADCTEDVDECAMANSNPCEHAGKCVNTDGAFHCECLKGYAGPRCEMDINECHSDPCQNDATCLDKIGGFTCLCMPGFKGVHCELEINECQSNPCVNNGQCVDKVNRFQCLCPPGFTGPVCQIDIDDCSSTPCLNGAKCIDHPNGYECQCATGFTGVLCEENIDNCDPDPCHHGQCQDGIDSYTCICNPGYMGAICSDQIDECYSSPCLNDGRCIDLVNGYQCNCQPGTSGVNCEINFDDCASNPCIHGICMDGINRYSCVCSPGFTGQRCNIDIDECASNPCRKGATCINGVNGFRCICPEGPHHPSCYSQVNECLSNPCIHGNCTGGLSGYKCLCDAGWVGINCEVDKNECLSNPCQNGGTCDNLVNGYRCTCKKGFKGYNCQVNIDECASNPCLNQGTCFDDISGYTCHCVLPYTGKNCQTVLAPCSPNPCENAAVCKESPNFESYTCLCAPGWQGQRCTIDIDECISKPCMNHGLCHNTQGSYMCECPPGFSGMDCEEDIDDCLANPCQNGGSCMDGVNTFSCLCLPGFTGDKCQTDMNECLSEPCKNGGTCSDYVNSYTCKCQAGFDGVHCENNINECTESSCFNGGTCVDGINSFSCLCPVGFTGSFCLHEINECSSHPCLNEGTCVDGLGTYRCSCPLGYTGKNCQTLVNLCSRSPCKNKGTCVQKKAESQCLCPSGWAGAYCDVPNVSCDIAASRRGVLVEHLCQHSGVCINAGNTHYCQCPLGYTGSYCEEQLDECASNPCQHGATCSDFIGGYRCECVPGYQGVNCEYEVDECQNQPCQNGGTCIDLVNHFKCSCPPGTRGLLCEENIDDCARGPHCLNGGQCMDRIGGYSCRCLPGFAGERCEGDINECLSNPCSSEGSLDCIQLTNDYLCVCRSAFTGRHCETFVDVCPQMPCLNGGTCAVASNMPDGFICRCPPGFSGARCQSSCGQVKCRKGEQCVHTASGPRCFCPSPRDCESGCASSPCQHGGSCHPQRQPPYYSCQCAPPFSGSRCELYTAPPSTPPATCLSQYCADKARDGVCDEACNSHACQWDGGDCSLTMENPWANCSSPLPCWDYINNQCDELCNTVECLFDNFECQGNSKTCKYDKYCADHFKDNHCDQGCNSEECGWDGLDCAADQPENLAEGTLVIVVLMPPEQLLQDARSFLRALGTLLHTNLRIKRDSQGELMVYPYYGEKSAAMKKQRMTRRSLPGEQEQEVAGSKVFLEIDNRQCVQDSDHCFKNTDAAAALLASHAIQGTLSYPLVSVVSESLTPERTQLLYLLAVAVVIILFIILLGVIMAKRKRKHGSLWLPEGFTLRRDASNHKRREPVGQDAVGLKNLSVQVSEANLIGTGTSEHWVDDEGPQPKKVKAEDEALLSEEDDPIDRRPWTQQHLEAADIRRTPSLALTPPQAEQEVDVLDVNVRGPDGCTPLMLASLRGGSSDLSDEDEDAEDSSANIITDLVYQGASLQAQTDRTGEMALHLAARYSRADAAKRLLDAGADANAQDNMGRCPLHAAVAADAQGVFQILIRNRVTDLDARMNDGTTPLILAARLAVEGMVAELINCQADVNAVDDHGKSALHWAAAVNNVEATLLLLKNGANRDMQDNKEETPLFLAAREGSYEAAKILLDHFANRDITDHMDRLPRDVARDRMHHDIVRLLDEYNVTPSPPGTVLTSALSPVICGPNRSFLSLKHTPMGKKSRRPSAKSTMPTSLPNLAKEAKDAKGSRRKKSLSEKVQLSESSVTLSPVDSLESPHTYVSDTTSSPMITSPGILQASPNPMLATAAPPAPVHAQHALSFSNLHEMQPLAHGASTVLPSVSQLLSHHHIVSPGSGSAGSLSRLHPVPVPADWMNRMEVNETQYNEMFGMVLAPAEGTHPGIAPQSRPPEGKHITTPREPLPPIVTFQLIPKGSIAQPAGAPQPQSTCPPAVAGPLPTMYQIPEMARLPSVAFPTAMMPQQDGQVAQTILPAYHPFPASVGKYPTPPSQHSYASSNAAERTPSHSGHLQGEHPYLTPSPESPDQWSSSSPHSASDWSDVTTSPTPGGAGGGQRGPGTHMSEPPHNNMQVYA
Pro-neuregulin-1, membrane-bound isoform (Homo sapiens), sequence (Q02297 whole entry, looked up, the tested form may be a part, canonical isoform): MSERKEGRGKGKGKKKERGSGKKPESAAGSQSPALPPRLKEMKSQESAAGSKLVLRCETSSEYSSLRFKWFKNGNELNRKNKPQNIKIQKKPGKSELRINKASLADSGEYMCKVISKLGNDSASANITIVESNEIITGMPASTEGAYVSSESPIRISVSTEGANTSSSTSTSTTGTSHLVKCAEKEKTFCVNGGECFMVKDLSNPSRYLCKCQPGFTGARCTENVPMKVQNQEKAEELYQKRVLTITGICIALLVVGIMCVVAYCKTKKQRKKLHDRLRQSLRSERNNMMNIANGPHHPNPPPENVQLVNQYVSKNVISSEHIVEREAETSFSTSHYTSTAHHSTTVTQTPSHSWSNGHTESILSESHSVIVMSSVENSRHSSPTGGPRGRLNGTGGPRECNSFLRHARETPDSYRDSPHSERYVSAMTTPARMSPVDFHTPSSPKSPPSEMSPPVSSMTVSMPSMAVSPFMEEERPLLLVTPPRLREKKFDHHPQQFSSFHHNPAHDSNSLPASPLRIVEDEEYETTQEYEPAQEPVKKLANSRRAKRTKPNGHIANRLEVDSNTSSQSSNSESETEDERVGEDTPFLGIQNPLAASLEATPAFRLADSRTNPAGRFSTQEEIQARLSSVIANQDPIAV
Torsin-1A-interacting protein 2 (Homo sapiens), sequence (Q8NFQ8 whole entry, looked up): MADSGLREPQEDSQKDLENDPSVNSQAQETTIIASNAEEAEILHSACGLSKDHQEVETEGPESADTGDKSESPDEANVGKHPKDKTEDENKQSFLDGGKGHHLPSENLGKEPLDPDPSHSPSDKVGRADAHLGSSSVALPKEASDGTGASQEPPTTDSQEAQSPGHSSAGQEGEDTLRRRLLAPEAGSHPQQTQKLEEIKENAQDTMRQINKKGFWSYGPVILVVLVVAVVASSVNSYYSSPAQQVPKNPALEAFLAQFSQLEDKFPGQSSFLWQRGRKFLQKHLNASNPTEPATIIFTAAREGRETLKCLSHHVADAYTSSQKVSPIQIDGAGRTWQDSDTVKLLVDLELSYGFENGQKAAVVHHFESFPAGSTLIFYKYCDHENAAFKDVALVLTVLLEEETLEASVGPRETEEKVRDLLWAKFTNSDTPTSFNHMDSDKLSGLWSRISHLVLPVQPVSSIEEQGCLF

| Structure (SMILES) | composite z-score [1] | composite z-score [2] | composite z-score [3] | composite z-score [4] | composite z-score [5] | composite z-score [6] | composite z-score [7] | z-score [8] | composite z-score [9] | composite z-score [10] | composite z-score [11] | z-score [12] | z-score [13] | z-score [14] | composite z-score [15] | z-score [16] | composite z-score [17] | composite z-score [18] | composite z-score [19] | composite z-score [20] |
| --- | --- | --- | --- | --- | --- | --- | --- | --- | --- | --- | --- | --- | --- | --- | --- | --- | --- | --- | --- | --- |
| C=C(C(=O)CC[C@H](OC(C)=O)c1ccc(CO)o1)C(C)C | -0.466 | 0.615 | -0.189 | 0.122 | -1.28 | -0.116 | 0.388 | -0.629 (inactive) | -0.393 | 0.0596 | 0.966 | 1.01 (inactive) | -0.344 (inactive) | -0.454 (inactive) | 0.468 | 1.44 (inactive) | -0.127 | 0.512 | -0.654 | -0.181 |
| CC(C)C(CO)N1C(=O)[C@@H]2[C@H]3C(=O)OCC=C[C@H]3OC23C=CCN(Cc2ccccc2)C(=O)[C@@H]13 (stereo not given in full) | -0.302 | -0.438 | -0.116 | -0.307 | -0.834 | -0.72 | -0.386 | -0.699 (inactive) | -0.361 | -0.0994 | -0.462 | -0.899 (inactive) | -0.742 (inactive) | -1.06 (inactive) | -1.04 | 2.08 (inactive) | -0.238 | -0.282 | -0.316 | -0.287 |
| COCCOC(=O)N1C(=O)[C@@]2(c3cc(C#CCNC(N)=O)ccc31)[C@H](C(=O)NC[C@H](O)c1ccccc1)[C@H]1C(=O)O[C@H](c3ccccc3)[C@H](c3ccccc3)N1[C@@H]2c1ccc(O)cc1 | 0.464 | 0.256 | -0.031 | 0.462 | -0.26 | 0.8 | 0.442 | 0.803 (inactive) | 0.24 | -0.191 | 1.54 | -0.124 (inactive) | -2.42 (inactive) | 0.893 (inactive) | 1.5 | 2 (inactive) | -0.104 | 0.737 | 0.698 | -0.132 |
| C=CCN1C(=O)[C@]2(O[C@H](CCn3cc([C@H](O)c4ccccc4)nn3)[C@@H]([Si](C)(C)c3ccc(OC)cc3)[C@@H]2C)c2cc(N3CCOC3=O)ccc21 | 0.264 | 0.443 | -0.154 | -0.213 | -0.74 | 0.579 | 1.16 | -2.7 (inactive) | -0.297 | -0.0128 | 1.37 | 0.326 (inactive) | 0.155 (inactive) | 4.47 (inactive) | 1.41 | 1.75 (inactive) | -0.23 | -0.394 | -0.583 | -0.232 |
| COc1c(C)cc(-c2cc3c(c(CCc4ccccc4)n2)[Si](C(C)C)(C(C)C)OC3)cc1C | -0.496 | 1.49 | -0.125 | 0.358 | 0.364 | -0.355 | 0.578 | -0.14 (inactive) | 0.287 | -0.0346 | 1.42 | -0.819 (inactive) | -1.57 (inactive) | -0.618 (inactive) | 0.778 | 2.29 (inactive) | -0.0866 | 0.288 | 0.34 | 0.0068 |
| CC(C)(C)OC(=O)CC[C@]1(C(=O)NCc2ccccc2)COC(c2ccc(OCCCO)cc2)=N1 | 0.508 | 1.3 | -0.0675 | 0.0174 | 0.431 | 1.79 | 1.1 | -2.97 (inactive) | 0.613 | -0.0047 | 0.712 | -1.08 (inactive) | -0.413 (inactive) | -1.64 (inactive) | 3.14 | 1.93 (inactive) | 0.0325 | -0.148 | -0.0559 | -0.058 |
| C[N+](C)(C)CCCC[C@@H]1NC(=O)[C@H]2C[C@@H](C(=O)NCCCCCN)[C@@H](c3cccc(OCCO)c3)N2C1=O | 0.89 | 0.419 | -0.0164 | 0.372 | 0.529 | 2.07 | 0.739 | -0.309 (inactive) | 1.69 | 0.242 | 0.665 | -0.706 (inactive) | -2.62 (inactive) | -0.207 (inactive) | 2.7 | 2.4 (inactive) | 0.739 | 0.387 | 0.526 | 0.162 |
| COC(=O)c1c2oc(c1C(=O)OC)C(=O)N[C@@H](C(C)C)Cn1nncc1C1(CCCCC1)NC(=O)N[C@H](CO)CC2 | -0.07 | 0.178 | -0.129 | 0.147 | -0.294 | 0.969 | 0.625 | -0.993 (inactive) | -0.103 | 0.0373 | -0.143 | 0.0957 (inactive) | -0.99 (inactive) | -0.787 (inactive) | 2.02 | 2.28 (inactive) | -0.208 | -0.494 | -0.373 | -0.144 |
| CCCCCN1CC=CC23O[C@@H]4/C=C\CCC(C)OC(=O)C4[C@H]2C(=O)N(CCO)[C@@H]3C1=O (stereo not given in full) | 0.767 | 2.14 | -0.216 | -0.807 | -0.762 | 0.77 | 1.13 | 0.569 (inactive) | -0.639 | -0.16 | -0.754 | -0.139 (inactive) | -1.24 (inactive) | -0.0531 (inactive) | 1.45 | 2.35 (inactive) | -0.139 | -1.36 | -0.728 | -0.317 |
| O=C1c2ccccc2[C@@]2(Cc3ccccc3N(CC(F)(F)F)C2=O)[C@H](c2ccc(CO)cc2)N1Cc1ccccc1C(F)(F)F | 0.886 | -0.752 | -0.131 | -0.597 | -1.34 | -0.61 | -1.2 | -0.435 (inactive) | -0.596 | -0.191 | 0.52 | -0.84 (inactive) | -1.25 (inactive) | -1.12 (inactive) | 0.394 | 0.886 (inactive) | -0.0412 | -1.51 | -1.18 | -0.26 |
